From the supplement of paper PMC12282887
± gives the standard deviation of the averaged measurements.

Columns and labels:
Experiment in all cases: promoter activity interaction Z-score (Lux/OD deviation from empty-vector control); higher = stronger promoter induction by the compound
[1] = tested on: E. coli BW25113 tolCp lux reporter
Outline: (§1)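 At 37°C, E. coli BW25113 reporter cultures in 40 µl LB Lennox in 384-well plates were read for OD600 and luminescence every 30 min for 12 h. Windows were 0–8 h for wild type and 1–9 h for deletion strains, and wells under 10% of the median growth value were removed. The score is the Z-transformed residual of growth-normalised luminescence against a control fit.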

[2] = tested on: E. coli BW25113 acrABp lux reporter
Outline: as §1

[3] = tested on: E. coli BW25113 marRABp lux reporter
Outline: as §1

[4] = tested on: E. coli BW25113 micFp lux reporter
Outline: as §1

[5] = tested on: E. coli BW25113 ompFp lux reporter
Outline: as §1

[6] = tested on: E. coli BW25113 robp lux reporter
Outline: as §1

[7] = tested on: E. coli BW25113 soxSp lux reporter
Outline: as §1

[8] = 9.8 µg/ml, genetic background: wild type
[9] = 9.8 µg/ml, genetic background: ΔmarA
[10] = 9.8 µg/ml, genetic background: Δrob
[11] = 9.8 µg/ml, genetic background: ΔsoxS
[12] = 19.5 µg/ml, genetic background: wild type
[13] = 19.5 µg/ml, genetic background: ΔmarA
[14] = 19.5 µg/ml, genetic background: Δrob
[15] = 19.5 µg/ml, genetic background: ΔsoxS
[16] = 39 µg/ml, genetic background: wild type
[17] = 39 µg/ml, genetic background: ΔmarA
[18] = 39 µg/ml, genetic background: Δrob
[19] = 39 µg/ml, genetic background: ΔsoxS

## O=C(N[C@H](CO)[C@H](O)c1ccc([N+](=O)[O-])cc1)C(Cl)Cl [Chloramphenicol]
[1]; 0.12 µg/ml, genetic background: ΔmarA
  promoter activity interaction Z-score: -0.0323 ± 0.44
[1]; 0.12 µg/ml, genetic background: Δrob
  promoter activity interaction Z-score: 0.149 ± 0.77
[1]; 0.12 µg/ml, genetic background: ΔsoxS
  promoter activity interaction Z-score: -0.831 ± 0.55
[1]; 0.24 µg/ml, genetic background: wild type
  promoter activity interaction Z-score: 0.339 ± 0.15
[1]; 0.24 µg/ml, genetic background: ΔmarA
  promoter activity interaction Z-score: 0.367 ± 0.84
[1]; 0.24 µg/ml, genetic background: Δrob
  promoter activity interaction Z-score: -0.202 ± 1.4
[1]; 0.24 µg/ml, genetic background: ΔsoxS
  promoter activity interaction Z-score: 0.0632 ± 1
[1]; 0.48 µg/ml, genetic background: wild type
  promoter activity interaction Z-score: 0.356 ± 1.2
[1]; 0.48 µg/ml, genetic background: ΔmarA
  promoter activity interaction Z-score: 0.168 ± 0.82
[1]; 0.48 µg/ml, genetic background: Δrob
  promoter activity interaction Z-score: -0.0545 ± 0.19
[1]; 0.48 µg/ml, genetic background: ΔsoxS
  promoter activity interaction Z-score: 2.03 ± 0.53
[1]; 1 µg/ml, genetic background: wild type
  promoter activity interaction Z-score: -0.0529 ± 0.35
[1]; 1 µg/ml, genetic background: ΔmarA
  promoter activity interaction Z-score: -0.256 ± 0.82
[1]; 1 µg/ml, genetic background: ΔsoxS
  promoter activity interaction Z-score: 1.66 ± 0.93

## c1ccc(-c2ccccn2)nc1 [2-2-Bipyridyl]
[2]; [8]
  promoter activity interaction Z-score: -0.38 ± 0.11
[2]; [9]
  promoter activity interaction Z-score: -0.262 ± 0.49
[2]; [10]
  promoter activity interaction Z-score: -0.666 ± 0.24
[2]; [11]
  promoter activity interaction Z-score: -0.339 ± 0.48
[2]; [12]
  promoter activity interaction Z-score: -0.678 ± 0.23
[2]; [13]
  promoter activity interaction Z-score: 0.0964 ± 1.5
[2]; [14]
  promoter activity interaction Z-score: -0.696 ± 0.048
[2]; [15]
  promoter activity interaction Z-score: -0.763 ± 0.36
[2]; [16]
  promoter activity interaction Z-score: -0.446 ± 0.45
[2]; [17]
  promoter activity interaction Z-score: 1.4 ± 0.6
[2]; [18]
  promoter activity interaction Z-score: -0.276 ± 0.72
[2]; [19]
  promoter activity interaction Z-score: -0.305 ± 0.33
[3]; [8]
  promoter activity interaction Z-score: 0.799 ± 0.78
[3]; [9]
  promoter activity interaction Z-score: 0.4 ± 0.48
[3]; [10]
  promoter activity interaction Z-score: -0.042 ± 0.093
[3]; [11]
  promoter activity interaction Z-score: -0.2756 ± 0.0019
[3]; [12]
  promoter activity interaction Z-score: 0.288 ± 0.12
[3]; [13]
  promoter activity interaction Z-score: 0.637 ± 0.14
[3]; [14]
  promoter activity interaction Z-score: -0.32 ± 0.14
[3]; [15]
  promoter activity interaction Z-score: -0.0307 ± 0.0061
[3]; [16]
  promoter activity interaction Z-score: 2.32 ± 0.13
[3]; [17]
  promoter activity interaction Z-score: 2.22 ± 0.2
[3]; [18]
  promoter activity interaction Z-score: 1.59 ± 0.24
[3]; [19]
  promoter activity interaction Z-score: 1.67 ± 0.33
[4]; [8]
  promoter activity interaction Z-score: 0.412 ± 0.33
[4]; [9]
  promoter activity interaction Z-score: 0.243 ± 0.14
[4]; [10]
  promoter activity interaction Z-score: 0.0359 ± 0.019
[4]; [11]
  promoter activity interaction Z-score: 0.7191 ± 0.0054
[4]; [12]
  promoter activity interaction Z-score: 1.15 ± 0.4
[4]; [13]
  promoter activity interaction Z-score: 0.622 ± 0.29
[4]; [14]
  promoter activity interaction Z-score: 0.498 ± 0.0061
[4]; [15]
  promoter activity interaction Z-score: 3.01 ± 0.73
[4]; [16]
  promoter activity interaction Z-score: 5.52 ± 0.58
[4]; [17]
  promoter activity interaction Z-score: 0.943 ± 0.12
[4]; [18]
  promoter activity interaction Z-score: 7.21 ± 1.5
[4]; [19]
  promoter activity interaction Z-score: 9.5118 ± 0.00024
[5]; [8]
  promoter activity interaction Z-score: -0.0949 ± 0.034
[5]; [9]
  promoter activity interaction Z-score: -0.555 ± 0.58
[5]; [10]
  promoter activity interaction Z-score: -0.389 ± 0.39
[5]; [11]
  promoter activity interaction Z-score: -0.351 ± 0.17
[5]; [12]
  promoter activity interaction Z-score: -0.745 ± 0.54
[5]; [13]
  promoter activity interaction Z-score: -0.948 ± 0.58
[5]; [14]
  promoter activity interaction Z-score: -0.682 ± 0.16
[5]; [15]
  promoter activity interaction Z-score: -0.195 ± 0.78
[5]; [16]
  promoter activity interaction Z-score: -1.5 ± 0.86
[5]; [17]
  promoter activity interaction Z-score: -1.52 ± 0.45
[5]; [18]
  promoter activity interaction Z-score: -0.777 ± 0.2
[5]; [19]
  promoter activity interaction Z-score: 0.325 ± 1.2
[6]; [8]
  promoter activity interaction Z-score: -0.0517 ± 0.47
[6]; [9]
  promoter activity interaction Z-score: 0.352 ± 0.77
[6]; [10]
  promoter activity interaction Z-score: -0.375 ± 0.059
[6]; [11]
  promoter activity interaction Z-score: -0.326 ± 0.77
[6]; [12]
  promoter activity interaction Z-score: -0.772 ± 0.88
[6]; [13]
  promoter activity interaction Z-score: 0.322 ± 0.12
[6]; [14]
  promoter activity interaction Z-score: -0.387 ± 0.49
[6]; [15]
  promoter activity interaction Z-score: -0.7 ± 0.084
[6]; [16]
  promoter activity interaction Z-score: -0.663 ± 1
[6]; [17]
  promoter activity interaction Z-score: 0.193 ± 0.17
[6]; [18]
  promoter activity interaction Z-score: 0.111 ± 0.013
[6]; [19]
  promoter activity interaction Z-score: 1.63 ± 3.1
[7]; [8]
  promoter activity interaction Z-score: 0.0863 ± 0.015
[7]; [9]
  promoter activity interaction Z-score: 0.104 ± 0.016
[7]; [10]
  promoter activity interaction Z-score: -0.0121 ± 0.077
[7]; [11]
  promoter activity interaction Z-score: -0.208 ± 0.27
[7]; [12]
  promoter activity interaction Z-score: -0.706 ± 0.15
[7]; [13]
  promoter activity interaction Z-score: -0.407 ± 0.018
[7]; [14]
  promoter activity interaction Z-score: -0.63 ± 0.12
[7]; [15]
  promoter activity interaction Z-score: -0.64 ± 0.078
[7]; [16]
  promoter activity interaction Z-score: -1.84 ± 0.052
[7]; [17]
  promoter activity interaction Z-score: -1.08 ± 0.22
[7]; [18]
  promoter activity interaction Z-score: -1.495 ± 0.0068
[7]; [19]
  promoter activity interaction Z-score: -1.14 ± 0.73
[1]; [8]
  promoter activity interaction Z-score: -0.433 ± 0.08
[1]; [9]
  promoter activity interaction Z-score: -0.587 ± 0.68
[1]; [10]
  promoter activity interaction Z-score: -0.425 ± 0.56
[1]; [11]
  promoter activity interaction Z-score: 0.264 ± 0.45
[1]; [12]
  promoter activity interaction Z-score: -1.32 ± 0.36
[1]; [13]
  promoter activity interaction Z-score: -0.963 ± 0.81
[1]; [14]
  promoter activity interaction Z-score: -0.8 ± 0.27
[1]; [15]
  promoter activity interaction Z-score: -0.588 ± 0.17
[1]; [16]
  promoter activity interaction Z-score: -0.831 ± 0.2
[1]; [17]
  promoter activity interaction Z-score: -1.07 ± 0.4
[1]; [18]
  promoter activity interaction Z-score: 0.715 ± 0.83
[1]; [19]
  promoter activity interaction Z-score: 1.8 ± 1.5
